Only some compounds are listed: those with a hit (about 0.4% of all), similar ones and a draw of the others.
FMDV antiviral: antivirals against foot and mouth disease virus | FMDV antiviral cell assay, firefly luciferase signal | Potency, µM (series often up to 57.5 µM), actives largely listed as inhibitors | hit rate 0.23% among 120,000 | AID 1745856; further: nearly all actives have a fitted effect of over 60% in size
FMDV Renilla: antivirals against foot and mouth disease virus replicon | FMDV replicon cells, Renilla luciferase signal | Potency, µM (series often up to 57.5 µM), usual class: inhibitors | hit rate 0.32% among 120,000 | AID 1745857; further: nearly all actives have a fitted effect of over 55% in size
Large screens that a line does not name were inactive. The call rests on the fitted dose curve.

CS(=O)(=O)c1ccc2nc(NC(=O)CS(=O)(=O)c3ccc(Cl)cc3)sc2c1	none
CNC(=S)NNC(=O)C(Sc1ccccc1)c1ccccc1 (centres undefined)	none
CCOc1ccc(Cn2cnc3c2c(=O)n(C)c(=O)n3C)cc1OCC	FMDV antiviral 13µM, FMDV Renilla 11µM
CCn1c2c(c(=O)n3ncc(C(=O)N4CCN(c5ccc(C(C)=O)cc5)CC4)c13)CN(Cc1ccc(OC)cc1)CC2	FMDV antiviral inconclusive, FMDV Renilla 22.4µM
CCOC(=O)c1[nH]c(C=O)c(CC)c1C	none
CCOC(=O)c1ccc(NC(=O)c2cnn3c(=O)c4c(n(CC)c23)CCN(Cc2ccc(OC)cc2)C4)cc1	none
COc1ccc(Nc2cc(C)nc(Nc3ccc(NC(=O)CC(C)C)cc3)n2)cc1	FMDV antiviral inconclusive, FMDV Renilla 28µM
CCCCCCCCCCCCCCCCN1CCCC1	none
CNC(=O)c1ccc2c(c1)NC(=O)CCS2	none
CCOc1ccc2nc(SCC(=O)N(Cc3ccccc3)C3CCS(=O)(=O)C3)[nH]c2c1 (centres undefined)	none
CCOC(=O)c1cccc(Nc2nc3ccccc3nc2NS(=O)(=O)c2ccccc2)c1	none
Cc1c(-c2ccccc2)oc2c(C(=O)NC(C)c3ccccc3)cccc2c1=O (centres undefined)	none
CCOc1ccc(CN2CCN(Cc3ccc4c(c3)c3ccccc3n4CC)CC2)cc1	FMDV Renilla inconclusive
CCN1CCN(Cc2nc3c(c(=O)n(C)c(=O)n3C)n2Cc2ccc(F)cc2)CC1	none
CC1CCCCC1NC(=S)Nc1cccc2cnccc12 (centres undefined)	FMDV antiviral 14.1µM, FMDV Renilla inconclusive
Cc1cc2ccccc2n1-c1ccc(C(=O)N2CCC(C(=O)NCc3ccc(Cl)cc3)CC2)s1	FMDV antiviral 25µM, FMDV Renilla inconclusive
Cc1nc2sccn2c1-c1csc(Nc2cccc(Cl)c2C)n1	FMDV antiviral inconclusive, FMDV Renilla 35µM
CNC(=O)c1ccccc1OCc1coc(-c2ccccc2)n1	FMDV antiviral inconclusive, FMDV Renilla 10µM
CCOc1ccc(C=O)c2ccccc12	FMDV antiviral 10µM, FMDV Renilla 4.5µM
Nc1ccc(OCC2CC2)c(F)c1	none
CCCOc1ccc(/C(O)=C2\C(=O)C(=O)NC2c2ccc(C(C)(C)C)cc2)cc1 (centres undefined)	none
CC(=O)N1CCN(c2ccccc2NC(=O)c2ccc(-c3ccccc3)cc2)CC1	none
COc1ccc(-c2noc(CCCC(=O)Nc3cccc(Cl)c3C)n2)cc1	none
COc1ccc(-c2nc(CSCC(=O)NCc3cccnc3)c(C)o2)cc1	FMDV antiviral 14µM
CCOc1ccc2nc(SCC(=O)N3CCN(S(=O)(=O)c4ccccc4)C3C(C)C)[nH]c2c1 (centres undefined)	FMDV antiviral 25.1µM, FMDV Renilla inconclusive
COc1ccc(CCNCc2ccc(Cl)cc2)cc1	FMDV Renilla 8.91µM
Cc1ccc(NC(=O)Cc2coc3ccc(C(C)C)cc23)cc1Cl	FMDV antiviral inconclusive
CC(C)CNc1nc(-c2ccc(S(=O)(=O)N3CCCC3)cc2)cs1	FMDV antiviral inconclusive, FMDV Renilla 22.4µM
COc1ccc(CCNC(=O)Cc2c(C)c3c(OC)cc(C)cc3oc2=O)cc1	none
COc1ccc(OC)c(-c2cc(C(=O)O)c3cccc(C)c3n2)c1	none
COc1ccc(CCNc2oc(COc3ccc(Cl)cc3)nc2C#N)cc1OC	FMDV antiviral 28.2µM, FMDV Renilla inconclusive
Cc1ccc2nc(C)c(C(=O)N3CCCC3C3CCCC3)cc2c1 (centres undefined)	none
O=C(C1CCC(CNS(=O)(=O)c2cccs2)CC1)N1CCN(c2ccc(Cl)cc2)CC1 (centres undefined)	FMDV antiviral inconclusive, FMDV Renilla 4.5µM
CCOc1ccc2ccccc2c1C=O	none
CCN1CCN(C(C(=O)O)c2c[nH]c3ccc(NC(=O)c4ccccc4)cc23)CC1 (centres undefined)	none
Brc1ccc(-c2csc3ncnc(Sc4nnc(C5CC5)o4)c23)cc1	FMDV antiviral 25µM, FMDV Renilla inconclusive
COc1ccc2c(c1)C(=O)/C(=C/c1ccc(Br)cc1)CC2	none
Cc1cc(SCC(=O)Nc2ccc(F)c(F)c2)nc2ccccc12	none
O=S(=O)(c1cccc(F)c1)N1CCC(Oc2ccc(-n3cnnn3)cc2)CC1	FMDV antiviral 22.4µM, FMDV Renilla inconclusive
COC(=O)C1(NC(=O)COc2cc(Cl)ccc2Cl)CCCCCC1	FMDV antiviral inconclusive, FMDV Renilla 5.01µM
O=C(c1cc(-c2ccccc2)c(-c2ccccc2)s1)C(c1ccccc1)c1ccccc1	none
COc1cc(C(=O)NCc2coc(-c3cccs3)n2)ccc1C	none
O=C(O)C(c1c[nH]c2cc(Cl)ccc12)N1CCN(Cc2cccs2)CC1 (centres undefined)	none
N#C/C(=C\c1cccc(OC(=O)c2ccccc2Cl)c1)C(=O)Nc1cccc(C(F)(F)F)c1	none
COc1cc(OC)c(NC(=O)CCc2c(C)nc3cc(-c4ccccc4OC)nn3c2C)cc1Cl	none
COc1ccc(C(=O)Nc2nc3c(s2)CCCC3)cc1Cl	FMDV Renilla inconclusive
COC(=O)C(C#N)c1nc2ccccc2nc1NC1CC1 (centres undefined)	none
CCCCOc1ccc(C(=O)NCCc2csc(-c3ccc(OC)cc3)n2)cc1	FMDV antiviral 13µM, FMDV Renilla 11µM
c1ccc(CNc2nc(Nc3ccccc3)nc3ccccc23)cc1	FMDV antiviral inconclusive, FMDV Renilla 13µM
COc1ccc(-c2noc(N3CCN(c4ccc(Cl)cc4)CC3)n2)cc1OC	none
O=S(=O)(Nc1nc2ccccc2nc1Nc1cccc(F)c1)c1cccs1	none
CCCOc1ccc(C(=O)C(CCC(CNC(C)(C)C)C(=O)c2ccc(OCCC)cc2)CNC(C)(C)C)cc1 (centres undefined)	FMDV antiviral inconclusive, FMDV Renilla 28.2µM
O=C(C1CCN(S(=O)(=O)c2cccs2)CC1)N1CCN(c2cccc(Cl)c2)CC1	none
O=C(Nc1nc2c(s1)CCCCC2)c1ccc(Cl)cc1	FMDV Renilla 10µM
Cn1cc(S(=O)(=O)N2CCC(C(=O)Nc3cccc(F)c3)CC2)cc1C(N)=O	none
CC(Oc1ccc2ccc(=O)oc2c1)C(=O)Nc1ccc(C(N)=O)cc1 (centres undefined)	none
Cn1c(=O)c2c(ncn2Cc2cccc3ccccc23)n(C)c1=O	FMDV antiviral inconclusive, FMDV Renilla 5.6µM
COc1cc(OC)cc(-c2cc3nc(C)c(CCC(=O)Nc4ccccc4OC)c(C)n3n2)c1	FMDV antiviral 3.2µM
CN(C)CCCN(Cc1ccc(Cl)c(Cl)c1)C(=O)/C=C/c1ccncc1	none
Cc1ccc(NC(=O)c2ccc3c(c2)NC(=O)c2ccccc2S3)cc1	FMDV antiviral inconclusive, FMDV Renilla 6.31µM
O=C(CCCc1c[nH]c2ccccc12)Nc1ccc2ncccc2c1	none
Cc1cccc(NC(=O)c2oc3ccccc3c2NC(=O)c2nn(-c3ccc(F)cc3)ccc2=O)c1	none
CCc1ccccc1Nc1nc(-c2c(C)nc3sccn23)cs1	FMDV Renilla inconclusive
CC1=CC(=O)c2ccc3c4c(ccc1c24)CC3	FMDV Renilla inconclusive
CS(=O)(=O)c1ccc(C(=O)CSc2ccc(F)cc2)cc1	none
CC(NC(=O)c1ccccc1NC(=O)c1nn(C)c(=O)c2ccccc12)c1ccccc1 (centres undefined)	FMDV antiviral 3.5µM, FMDV Renilla 4.5µM
Cc1nc(N2CCCC2)ncc1C(=O)NCc1ccc(F)cc1	none
O=C(NC1(C(F)(F)F)C(=O)Nc2c1c(=O)[nH]c(=O)n2Cc1ccccc1)C1CCCCC1 (centres undefined)	none
CC(=O)c1cccc(OC(C)C(=O)C(C#N)C(=O)NC2CC2)c1 (centres undefined)	none
Cc1cccc(-c2ocnc2C(=O)Nc2ccc(C)cc2Cl)c1	none
O=C(/C=C/c1ccc(Cl)cc1Cl)c1ccccc1OC(F)F	none
CCCCCCCCOc1ccc(C=NC(C)c2ccccc2)c(O)c1 (centres undefined)	none
Cc1ccc(OCC(O)Cn2c(N)nc3c2c(=O)n(C)c(=O)n3C)cc1 (centres undefined)	none
